SMILES strings stand for the structures. Activity calls are given as the source filed them. How the source made its calls: active means hit-call score of the fitted dose curve at least 0.9, where 1 is the maximum; inactive means score below 0.9.

This note sets out measurements from PubChem BioAssay (EPA / NIEHS).

Read-out in test [1]: Thrombomodulin, THBD (gene 7056)
Description: BSK_3C_Thrombomodulin: BioMAP Diversity Plus: 3C Assay for Thrombomodulin Biomarker Activity (AID 2283029). The settings on record: primary human endothelial cells (HUVEC); actives raise or lower the signal. Put shortly:
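Read-out is ELISA of thrombomodulin on human umbilical vein endothelium 24 h after chemical dosing. Gain or loss of signal is scored relative to DMSO. Overt cytotoxicity is checked in parallel cultures by sulforhodamine B staining.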

Read-out in test [2]: Urokinase-type plasminogen activator receptor (uPAR), PLAUR (gene 5329)
Description: BSK_4H_uPAR: BioMAP Diversity Plus: 4H Assay for Urokinase-type plasminogen activator receptor (uPAR) Biomarker Activity (AID 2283030). The settings on record: primary human endothelial cells (HUVEC); actives raise or lower the signal. Put shortly: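 uPAR level read by ELISA on HUVEC cultures (BioMAP 4H) 24 h post-dosing, analyzed for gain or loss relative to DMSO. Parallel SRB staining assessed overt cytotoxicity.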

Read-out in test [3]: Vascular endothelial growth factor receptor 2 (Homo sapiens) (UniProt P35968)
Nature of the test: BSK_4H_VEGFRII: BioMAP Diversity Plus: 4H Assay for Vascular endothelial growth factor receptor 2 (VEGFR2) Biomarker Activity (AID 2283031).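 On AC50: cell-surface VEGFR2 protein level quantified by ELISA.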 To be noted: primary human endothelial cells (HUVEC); actives raise or lower the signal. In short, it runs like this:
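Measured by ELISA after 24 h of compound treatment: VEGFR2 on primary human umbilical vein endothelial cells, fitted in both directions relative to DMSO. Parallel cultures received SRB staining (560 nm) for overt cytotoxicity.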

Read-out in test [4]: Human Leukocyte Antigen - DR isotype (HLADR), HLA-DRA (gene 3122)
Nature of the test: BSK_BE3C_HLADR: BioMAP Diversity Plus: BE3C Assay for Human Leukocyte Antigen - DR isotype (HLADR) Biomarker Activity (AID 2283032). The settings on record: primary human bronchial epithelial cells; actives raise or lower the signal. In short, it runs like this:
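ELISA read-out of HLA-DR on human lung bronchial epithelial primary cells, measured 24 h post-dosing. Both increases and decreases were scored relative to DMSO vehicle.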

Read-out in test [5]: Vascular cell adhesion molecule 1 (VCAM1), VCAM1 (gene 7412)
Description: BSK_4H_VCAM1: BioMAP Diversity Plus: 4H Assay for Vascular cell adhesion molecule 1 (VCAM1) Biomarker Activity (AID 2283033).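 On outcome: cell-surface VCAM-1 protein measured by ELISA.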 The settings on record: primary human endothelial cells (HUVEC); actives raise or lower the signal. Put shortly: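 ELISA read-out of VCAM-1 on human umbilical vein endothelium 24 hours after chemical dosing; gain or loss of signal was fitted relative to DMSO, with sulforhodamine B staining of parallel cultures flagging overt cytotoxicity.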

Read-out in test [6]: Monokine induced gamma interferon (MIG), CXCL9 (gene 4283)
Nature of the test: BSK_BE3C_MIG: BioMAP Diversity Plus: BE3C Assay for Monokine induced gamma interferon (MIG) Biomarker Activity (AID 2283035).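 On outcome: MIG protein measured by ELISA in BE3C cultures after 24 h of dosing.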 To be noted: primary human bronchial epithelial cells; actives raise or lower the signal. In short, it runs like this:
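ELISA read-out of MIG in human lung bronchial epithelial primary cultures, 24 h post-dosing. Bidirectional curve fit vs DMSO baseline.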

Read-out in test [7]: Transforming growth factor beta 1 (TGFb1), TGFB1 (gene 7040)
Description: BSK_BE3C_TGFb1: BioMAP Diversity Plus: BE3C Assay for Transforming growth factor beta 1 (TGFb1) Biomarker Activity (AID 2283036;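 on outcome: TGF-b1 protein level measured by ELISA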). The settings on record: primary human bronchial epithelial cells; actives raise or lower the signal. In short, it runs like this:
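Primary human lung bronchial epithelial cells; compound exposure 24 h; TGF-b1 by ELISA; bidirectional fit, DMSO baseline. Parallel SRB total-protein staining for cytotoxicity.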

Read-out in test [8]: Plasminogen activator inhibitor-1 (PAI1), SERPINE1 (gene 5054)
Description: BSK_BE3C_PAI1: BioMAP Diversity Plus: BE3C Assay for Plasminogen activator inhibitor-1 (PAI1) Biomarker Activity (AID 2283037). The settings on record: primary human bronchial epithelial cells; actives raise or lower the signal. In short, it runs like this:
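Primary human lung bronchial epithelial cells; chemical dosing; 24 h; PAI-1 measured by ELISA; bidirectional fit referenced to DMSO as negative control.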

Read-out in test [9]: urokinase plasminogen activator (uPA), PLAU (gene 5328)
Description: BSK_BE3C_uPA: BioMAP Diversity Plus: BE3C Assay for urokinase plasminogen activator (uPA) Biomarker Activity (AID 2283038).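 On outcome: uPA protein level quantified by ELISA in cell cultures; uPA read one day after compound addition.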 To be noted: primary human bronchial epithelial cells; actives raise or lower the signal. In short, it runs like this: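 ELISA for uPA on human primary bronchial epithelial cultures 24 h post-treatment, gain or loss against DMSO. Parallel SRB staining (0.1% after 10% TCA fixation, 560 nm) assessed overt cytotoxicity.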

Read-out in test [10]: Urokinase-type plasminogen activator receptor (uPAR), PLAUR (gene 5329)
Nature of the test: BSK_BE3C_uPAR: BioMAP Diversity Plus: BE3C Assay for Urokinase-type plasminogen activator receptor (uPAR) Biomarker Activity (AID 2283039).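 On outcome: uPAR protein level measured by ELISA on the cells; cells exposed to compound for one day before measurement.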 To be noted: primary human bronchial epithelial cells; actives raise or lower the signal. In short, it runs like this:
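Human bronchial epithelial primary cells; chemical exposure 24 h; uPAR by ELISA; bidirectional fit vs DMSO control.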

Read-out in test [11]: Interleukin-6 (IL6), IL6 (gene 3569)
Description: BSK_CASM3C_IL6: BioMAP Diversity Plus: CASM3C Assay for Interleukin-6 (IL6) Biomarker Activity for (AID 2283040). The settings on record: primary human coronary artery smooth muscle cells; actives raise or lower the signal.

Read-out in test [12]: Tissue plasminogen activator (tPA), PLAT (gene 5327)
Nature of the test: BSK_BE3C_tPA: BioMAP Diversity Plus: BE3C Assay for Tissue plasminogen activator (tPA) Biomarker Activity (AID 2283041).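 On outcome: tPA level quantified by ELISA one day after compound addition.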 To be noted: primary human bronchial epithelial cells; actives raise or lower the signal. Put shortly:
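Primary human lung bronchial epithelial cultures receive test chemical; after 24 h, tPA is quantified by ELISA, and gain or loss of signal is fitted bidirectionally relative to DMSO baseline.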

Read-out in test [13]: Interleukin-8 (IL8), CXCL8 (gene 3576)
Description: BSK_CASM3C_IL8: BioMAP Diversity Plus: CASM3C Assay for Interleukin-8 (IL8) Biomarker Activity (AID 2283042).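 Further: IL-8 protein level quantified by ELISA.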 To be noted: primary human coronary artery smooth muscle cells; actives raise or lower the signal.

Read-out in test [14]: Human Leukocyte Antigen - DR isotype (HLADR), HLA-DRA (gene 3122)
Nature of the test: BSK_CASM3C_HLADR: BioMAP Diversity Plus: CASM3C Assay for Human Leukocyte Antigen - DR isotype (HLADR) Biomarker Activity (AID 2283043).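 Further: cell-surface HLA-DR protein level quantified by ELISA.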 To be noted: primary human coronary artery smooth muscle cells; actives raise or lower the signal.

Read-out in test [15]: Macrophage colony-stimulating factor (MCSF), CSF1 (gene 1435)
Description: BSK_CASM3C_MCSF: BioMAP Diversity Plus: CASM3C Assay for Macrophage colony-stimulating factor (MCSF) Biomarker Activity (AID 2283044).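 Further: M-CSF protein amount quantified by ELISA after 24 h exposure.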 The settings on record: primary human coronary artery smooth muscle cells; actives raise or lower the signal.

Read-out in test [16]: Low-density lipoprotein receptor (LDLR), LDLR (gene 3949)
Nature of the test: BSK_CASM3C_LDLR: BioMAP Diversity Plus: CASM3C Assay for Low-density lipoprotein receptor (LDLR) Biomarker Activity (AID 2283045).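 Further: LDLR protein level on the cell surface quantified by ELISA.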 The settings on record: primary human coronary artery smooth muscle cells; actives raise or lower the signal.

Read-out in test [17]: Monocyte Chemoattractant Protein-1 (MCP1), CCL2 (gene 6347)
Nature of the test: BSK_CASM3C_MCP1: BioMAP Diversity Plus: CASM3C Assay for Monocyte Chemoattractant Protein-1 (MCP1) Biomarker Activity (AID 2283046).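 Further: MCP-1 level quantified by ELISA 24 h after dosing.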 To be noted: primary human coronary artery smooth muscle cells; actives raise or lower the signal.

A short description of test [18]: BSK_CASM3C_Proliferation: Cell Proliferation Assessment in the BioMAP Diversity Plus: CASM3C Assay (AID 2283047).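 Further: sulforhodamine B total protein stain as relative cell number at 560 nm; sub-confluent cells exposed 48 h before staining; fitted both ways against DMSO so gain or loss of cell number.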 To be noted: primary human coronary artery smooth muscle cells.
Read-out in test [19]: Monokine induced gamma interferon (MIG), CXCL9 (gene 4283)
Nature of the test: BSK_CASM3C_MIG: BioMAP Diversity Plus: CASM3C Assay for Monokine induced gamma interferon (MIG) Biomarker Activity (AID 2283048).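 Further: MIG protein level measured by ELISA.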 To be noted: primary human coronary artery smooth muscle cells; actives raise or lower the signal.

Take `CCSC(C)CC1CC(=O)C(C(CC)=NOC/C=C/Cl)=C(O)C1` (stereo unspecified): the result in test [1], in test [2], in test [3], in test [4], in test [5] and in test [6] was inactive. Further, the result in test [7], in test [8], in test [9], in test [10], in test [11] and in test [12] was inactive. In addition, the result in [13], in [14], in test [15], in test [16], in test [17] and in test [18] was inactive. Further, in test [19], the result was inactive.
As to `O=C1C2(Cl)C3(Cl)C4(Cl)C(Cl)(Cl)C5(Cl)C3(Cl)C1(Cl)C5(Cl)C24Cl` (stereo unspecified), the result in test [1] was inactive. Further, the concentration at half-maximal activity (AC50) in [2] is 9.73 µM (active); in [3], 5.18 µM (active); in [4] it was 7.65 µM (active); in test [5], 8.36 µM (active); in test [6], 9.37 µM (active); in [7] it was 5.28 µM (active). Also, the AC50 is 8.29 µM (active) in test [8]; 5.32 µM (active) in test [9]; 6.12 µM (active) in test [10]; 33.5 µM (active) in [11]; 3 µM (active) in test [12]; 35.6 µM (active) in test [13]. The AC50 in test [14] is 14.9 µM (active); in test [15], 26.6 µM (active); in test [16] it was 10.5 µM (active); in test [17] it was 31.3 µM (active); in test [18] it was 6.61 µM (active); in test [19] it was 34.2 µM (active).
For `CCC(=O)C(CC(C)N(C)C)(c1ccccc1)c1ccccc1` (stereo unspecified), the result in [1], in [2], in test [3], in test [4], in test [5] and in [6] was inactive. The outcome in test [7], in test [8], in test [9], in test [10], in test [11] and in test [12] was inactive. For the same compound, the outcome in test [13], in test [14], in test [15], in test [16], in test [17] and in test [18] was inactive. In addition, the outcome in [19] was inactive.
For the compound `CN(C)N=O`, the outcome in test [1], in [2], in test [3], in test [4], in test [5] and in [6] was inactive. The result in [7], in test [8], in test [9], in test [10], in test [11] and in [12] was inactive. The result in test [13], in test [14], in [15], in [16], in test [17] and in test [18] was inactive. Moreover, the result in test [19] was inactive.

In general, AC50 refers to the concentration at which the activity in the assay is half-maximal.
